Among the data in publication PMC7862700, “An all-to-all approach to the identification of sequence-specific readers for epigenetic DNA modifications on cytosine” are binding signal values, retold here.

Assay in all cases: DAPPL (digital affinity profiling via proximity ligation, sequencing); 10 mM Tris-HCl pH 7.5, 50 mM NaCl, 1 mM DTT, 4% glycerol, room temperature, 30 min; GST-TFs on glutathione beads, 16-mer random dsDNA library, 0.1% formaldehyde crosslink after washing; high values mean tight binding
One assay addresses T1, FLI1 (Homo sapiens, UniProt Q01543 1-452).
T1 sequence: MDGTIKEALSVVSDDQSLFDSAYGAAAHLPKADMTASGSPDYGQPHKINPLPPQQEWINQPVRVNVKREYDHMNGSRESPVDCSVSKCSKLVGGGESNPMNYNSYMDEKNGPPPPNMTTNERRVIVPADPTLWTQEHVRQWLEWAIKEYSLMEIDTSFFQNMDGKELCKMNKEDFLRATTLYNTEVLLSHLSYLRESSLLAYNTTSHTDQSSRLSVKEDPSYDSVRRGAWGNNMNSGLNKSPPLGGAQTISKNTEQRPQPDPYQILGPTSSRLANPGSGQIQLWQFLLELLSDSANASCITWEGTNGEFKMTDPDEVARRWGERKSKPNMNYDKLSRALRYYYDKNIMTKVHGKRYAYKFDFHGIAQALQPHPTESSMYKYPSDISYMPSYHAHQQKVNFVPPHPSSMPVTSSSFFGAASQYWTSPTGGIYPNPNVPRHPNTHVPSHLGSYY
To be noted: protein: recombinant; tags: N-terminal GST; dsDNA, one strand shown. A digest of the protocol: (§1)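 Binding signal is given per hexamer as its read frequency for a factor divided by its frequency in the tag-only sample. GST-fused human transcription factors were expressed in yeast, captured on glutathione beads, barcoded with DNA and pooled with that sample, then incubated with 200 nmole of a 16-mer random double-stranded DNA library in Tris/NaCl/DTT/glycerol buffer for 30 min at room temperature. The pools were then washed, crosslinked, proximity-ligated, amplified by PCR and sequenced on an Illumina NextSeq500.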

The target of the next assay is T2, ELK1 (Homo sapiens, UniProt P19419 1-428).
T2 sequence: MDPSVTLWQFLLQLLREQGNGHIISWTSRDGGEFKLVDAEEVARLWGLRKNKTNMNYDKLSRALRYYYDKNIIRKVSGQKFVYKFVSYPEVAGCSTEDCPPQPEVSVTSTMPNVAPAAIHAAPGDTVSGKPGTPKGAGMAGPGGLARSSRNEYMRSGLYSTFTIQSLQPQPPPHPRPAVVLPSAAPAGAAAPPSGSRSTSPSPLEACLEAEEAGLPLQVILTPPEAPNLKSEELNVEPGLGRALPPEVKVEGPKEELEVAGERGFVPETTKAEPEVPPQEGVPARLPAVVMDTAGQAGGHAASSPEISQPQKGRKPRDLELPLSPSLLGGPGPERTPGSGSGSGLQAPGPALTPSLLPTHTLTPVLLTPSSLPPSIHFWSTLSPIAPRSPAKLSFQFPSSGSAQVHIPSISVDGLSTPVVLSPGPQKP
Conditions: protein: recombinant; tags: N-terminal GST; dsDNA, one strand shown. A digest of the protocol: as §1

The next assay concerns the target T3, GABPA (Homo sapiens, UniProt Q06546 1-454).
T3 sequence: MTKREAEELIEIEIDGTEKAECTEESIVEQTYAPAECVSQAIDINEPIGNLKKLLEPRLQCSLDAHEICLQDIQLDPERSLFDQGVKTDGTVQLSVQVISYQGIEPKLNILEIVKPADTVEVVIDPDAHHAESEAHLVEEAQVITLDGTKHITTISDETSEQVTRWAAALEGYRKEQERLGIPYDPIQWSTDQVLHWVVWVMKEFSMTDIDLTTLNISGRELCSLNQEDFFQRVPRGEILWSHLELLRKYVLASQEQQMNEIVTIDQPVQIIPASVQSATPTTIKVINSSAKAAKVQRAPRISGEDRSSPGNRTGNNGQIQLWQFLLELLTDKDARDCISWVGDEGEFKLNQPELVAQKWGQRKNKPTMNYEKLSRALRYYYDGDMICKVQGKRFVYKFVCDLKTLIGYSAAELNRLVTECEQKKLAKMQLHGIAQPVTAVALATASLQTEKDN
Conditions: protein: recombinant; tags: N-terminal GST; dsDNA, one strand shown. A digest of the protocol: as §1

The target of the next assay is T4, ERG (Homo sapiens, UniProt P11308 1-479).
T4 sequence: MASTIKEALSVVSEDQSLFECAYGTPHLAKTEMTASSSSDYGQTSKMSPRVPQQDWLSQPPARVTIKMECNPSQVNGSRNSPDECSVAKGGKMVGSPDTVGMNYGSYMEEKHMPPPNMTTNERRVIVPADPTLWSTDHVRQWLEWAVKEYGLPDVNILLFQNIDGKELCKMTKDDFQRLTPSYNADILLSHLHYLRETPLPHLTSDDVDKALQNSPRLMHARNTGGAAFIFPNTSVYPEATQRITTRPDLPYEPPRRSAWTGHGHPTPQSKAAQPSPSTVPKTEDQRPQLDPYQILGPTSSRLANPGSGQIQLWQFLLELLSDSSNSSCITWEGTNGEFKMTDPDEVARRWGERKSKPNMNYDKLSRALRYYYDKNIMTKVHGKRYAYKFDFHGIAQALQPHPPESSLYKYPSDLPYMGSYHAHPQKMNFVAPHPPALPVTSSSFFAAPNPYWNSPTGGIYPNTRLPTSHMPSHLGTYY
To be noted: protein: recombinant; tags: N-terminal GST; dsDNA, one strand shown. A digest of the protocol:
as §1

For another assay, the target named is ELF1 (Homo sapiens, UniProt P32519 1-619). Conditions: protein: recombinant; tags: N-terminal GST; dsDNA, one strand shown. A digest of the protocol:
as §1

The target of another assay is T5, EHF (Homo sapiens, UniProt Q9NZC4 1-300).
T5 sequence: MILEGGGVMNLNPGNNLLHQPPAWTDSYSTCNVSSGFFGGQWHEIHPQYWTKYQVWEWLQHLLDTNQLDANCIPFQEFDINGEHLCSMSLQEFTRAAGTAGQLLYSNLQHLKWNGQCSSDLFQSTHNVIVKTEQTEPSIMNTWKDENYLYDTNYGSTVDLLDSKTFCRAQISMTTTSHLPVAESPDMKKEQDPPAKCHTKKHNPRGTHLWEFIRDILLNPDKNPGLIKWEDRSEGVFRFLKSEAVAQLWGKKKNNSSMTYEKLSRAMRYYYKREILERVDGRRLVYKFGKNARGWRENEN
Conditions: protein: recombinant; tags: N-terminal GST; dsDNA, one strand shown. A digest of the protocol: as §1

The target of the next assay is SPI1 (Homo sapiens, UniProt P17947 1-270). Conditions: protein: recombinant; tags: N-terminal GST; dsDNA, one strand shown. Summed up: as §1
The target in another assay is SPIB (Homo sapiens, UniProt Q01892 1-262). To be noted: protein: recombinant; tags: N-terminal GST; dsDNA, one strand shown. Summed up: as §1
Another assay addresses T6, ELK3 (Homo sapiens, UniProt P41970 1-407).
T6 sequence: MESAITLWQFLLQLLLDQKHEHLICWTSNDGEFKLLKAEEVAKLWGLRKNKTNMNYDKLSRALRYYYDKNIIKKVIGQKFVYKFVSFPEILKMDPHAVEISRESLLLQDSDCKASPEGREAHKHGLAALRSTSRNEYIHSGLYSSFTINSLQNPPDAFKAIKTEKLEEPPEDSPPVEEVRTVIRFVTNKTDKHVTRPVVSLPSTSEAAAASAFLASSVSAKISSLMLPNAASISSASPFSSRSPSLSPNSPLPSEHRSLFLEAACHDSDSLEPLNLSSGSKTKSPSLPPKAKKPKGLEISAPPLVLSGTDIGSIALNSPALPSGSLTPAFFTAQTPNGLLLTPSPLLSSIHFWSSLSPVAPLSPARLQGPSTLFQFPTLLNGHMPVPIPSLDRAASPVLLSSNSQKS
Conditions: protein: recombinant; tags: N-terminal GST; dsDNA, one strand shown. A digest of the protocol: as §1

A further assay deals with T7, FEV (Homo sapiens, UniProt Q99581 1-238).
T7 sequence: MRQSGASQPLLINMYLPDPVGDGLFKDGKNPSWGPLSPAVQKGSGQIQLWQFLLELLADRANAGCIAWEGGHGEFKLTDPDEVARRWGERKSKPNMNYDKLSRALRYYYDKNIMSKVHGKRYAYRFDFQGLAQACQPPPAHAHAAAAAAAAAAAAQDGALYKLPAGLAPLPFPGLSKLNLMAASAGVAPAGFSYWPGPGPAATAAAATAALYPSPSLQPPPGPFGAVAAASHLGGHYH
To be noted: protein: recombinant; tags: N-terminal GST; dsDNA, one strand shown. A digest of the protocol:
as §1

Another assay concerns the target ETV5 (Homo sapiens, UniProt P41161 1-510). To be noted: protein: recombinant; tags: N-terminal GST; dsDNA, one strand shown. Summed up: as §1
The next assay concerns the target HSF1 (Homo sapiens, UniProt Q00613 1-529). To be noted: protein: recombinant; tags: N-terminal GST; chain copies: 3; dsDNA, one strand shown. A digest of the protocol:
as §1

Another assay deals with T8, SPIC (Homo sapiens, UniProt Q8N5J4 1-248).
T8 sequence: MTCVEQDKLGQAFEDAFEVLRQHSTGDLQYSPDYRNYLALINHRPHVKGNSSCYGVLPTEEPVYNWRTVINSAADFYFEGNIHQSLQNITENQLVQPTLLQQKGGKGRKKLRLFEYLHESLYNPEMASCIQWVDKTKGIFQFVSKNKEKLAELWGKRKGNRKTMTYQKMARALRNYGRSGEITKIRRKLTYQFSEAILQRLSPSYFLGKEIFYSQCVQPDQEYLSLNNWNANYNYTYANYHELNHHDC
To be noted: protein: recombinant; tags: N-terminal GST; dsDNA, one strand shown. A digest of the protocol: as §1

The next assay concerns the target ELF4 (Homo sapiens, UniProt Q99607 1-663). To be noted: protein: recombinant; tags: N-terminal GST; dsDNA, one strand shown. A digest of the protocol: as §1
The target in the next assay is T9, ELK4 (Homo sapiens, UniProt P28324-2 1-405).
T9 sequence: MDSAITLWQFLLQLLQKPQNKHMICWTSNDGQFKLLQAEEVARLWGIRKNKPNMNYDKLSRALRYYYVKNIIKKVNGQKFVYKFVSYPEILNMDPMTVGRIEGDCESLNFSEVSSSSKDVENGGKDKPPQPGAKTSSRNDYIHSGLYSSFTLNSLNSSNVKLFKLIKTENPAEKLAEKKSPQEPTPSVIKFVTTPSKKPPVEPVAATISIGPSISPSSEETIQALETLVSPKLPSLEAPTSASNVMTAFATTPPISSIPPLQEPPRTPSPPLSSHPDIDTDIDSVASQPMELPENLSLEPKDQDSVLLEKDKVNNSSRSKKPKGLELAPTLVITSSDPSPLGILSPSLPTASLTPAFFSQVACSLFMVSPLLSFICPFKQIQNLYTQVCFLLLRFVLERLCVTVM
To be noted: protein: recombinant; tags: N-terminal GST; dsDNA, one strand shown. A digest of the protocol: as §1

A further assay concerns the target T10, ETV2 (Homo sapiens, UniProt O00321 1-342).
T10 sequence: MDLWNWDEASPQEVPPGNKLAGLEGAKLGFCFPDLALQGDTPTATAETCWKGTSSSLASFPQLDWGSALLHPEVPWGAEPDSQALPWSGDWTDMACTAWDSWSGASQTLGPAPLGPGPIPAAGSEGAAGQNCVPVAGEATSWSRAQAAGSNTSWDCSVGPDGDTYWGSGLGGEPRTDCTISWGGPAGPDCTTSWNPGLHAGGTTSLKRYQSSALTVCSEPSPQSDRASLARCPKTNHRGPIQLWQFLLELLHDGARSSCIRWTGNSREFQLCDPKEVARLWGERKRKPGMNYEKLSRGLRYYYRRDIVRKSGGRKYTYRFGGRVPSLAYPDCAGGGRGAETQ
Conditions: protein: recombinant; tags: N-terminal GST; dsDNA, one strand shown. Summed up: as §1

A further assay addresses T11, ELF3 (Homo sapiens, UniProt P78545 1-371).
T11 sequence: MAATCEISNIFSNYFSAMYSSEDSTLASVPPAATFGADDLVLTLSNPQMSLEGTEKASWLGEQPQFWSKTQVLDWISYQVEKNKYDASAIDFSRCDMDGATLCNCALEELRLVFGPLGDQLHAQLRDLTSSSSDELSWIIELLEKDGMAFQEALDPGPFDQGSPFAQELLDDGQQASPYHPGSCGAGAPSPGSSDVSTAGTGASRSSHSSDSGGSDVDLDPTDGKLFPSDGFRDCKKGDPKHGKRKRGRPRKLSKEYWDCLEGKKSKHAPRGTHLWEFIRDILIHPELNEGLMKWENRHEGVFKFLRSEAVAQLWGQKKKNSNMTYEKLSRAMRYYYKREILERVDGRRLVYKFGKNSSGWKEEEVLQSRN
Conditions: protein: recombinant; tags: N-terminal GST; dsDNA, one strand shown. Summed up: as §1

Another assay concerns the target CRX (Homo sapiens, UniProt O43186 1-299). To be noted: protein: recombinant; tags: N-terminal GST; dsDNA, one strand shown. Summed up:
as §1

For a further assay, the target named is ETV1 (Homo sapiens, UniProt P50549 1-477). To be noted: protein: recombinant; tags: N-terminal GST; dsDNA, one strand shown. A digest of the protocol: as §1
ETV1, sequence (P50549 whole entry): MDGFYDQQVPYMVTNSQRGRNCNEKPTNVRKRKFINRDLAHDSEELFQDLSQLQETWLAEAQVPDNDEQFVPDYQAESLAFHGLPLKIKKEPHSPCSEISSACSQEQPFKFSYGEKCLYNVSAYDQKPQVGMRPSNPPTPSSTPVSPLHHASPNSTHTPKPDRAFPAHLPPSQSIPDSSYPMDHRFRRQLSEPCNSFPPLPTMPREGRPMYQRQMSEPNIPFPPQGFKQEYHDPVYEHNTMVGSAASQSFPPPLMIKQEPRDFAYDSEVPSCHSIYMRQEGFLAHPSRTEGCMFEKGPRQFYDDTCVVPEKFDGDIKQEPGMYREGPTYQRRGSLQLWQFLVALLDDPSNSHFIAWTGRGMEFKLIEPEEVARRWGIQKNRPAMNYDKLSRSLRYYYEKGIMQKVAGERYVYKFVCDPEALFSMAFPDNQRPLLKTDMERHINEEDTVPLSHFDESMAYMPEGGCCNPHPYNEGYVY

ELF1, sequence (P32519 whole entry): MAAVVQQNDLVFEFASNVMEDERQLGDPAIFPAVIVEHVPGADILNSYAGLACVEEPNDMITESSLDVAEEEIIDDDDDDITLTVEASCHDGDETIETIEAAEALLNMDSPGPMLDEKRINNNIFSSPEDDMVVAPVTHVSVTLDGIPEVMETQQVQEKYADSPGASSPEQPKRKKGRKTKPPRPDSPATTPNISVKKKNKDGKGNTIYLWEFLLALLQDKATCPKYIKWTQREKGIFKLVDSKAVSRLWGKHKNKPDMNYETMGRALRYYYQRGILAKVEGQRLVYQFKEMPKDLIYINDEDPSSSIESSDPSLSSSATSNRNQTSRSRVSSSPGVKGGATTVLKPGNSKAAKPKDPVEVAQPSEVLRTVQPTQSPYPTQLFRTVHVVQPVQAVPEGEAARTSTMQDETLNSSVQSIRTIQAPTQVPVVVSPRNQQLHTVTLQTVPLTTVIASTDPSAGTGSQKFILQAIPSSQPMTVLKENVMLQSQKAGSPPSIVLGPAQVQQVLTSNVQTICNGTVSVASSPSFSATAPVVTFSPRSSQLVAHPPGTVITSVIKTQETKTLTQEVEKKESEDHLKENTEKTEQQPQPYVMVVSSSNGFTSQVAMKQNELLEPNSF
SPIB, sequence (Q01892 whole entry): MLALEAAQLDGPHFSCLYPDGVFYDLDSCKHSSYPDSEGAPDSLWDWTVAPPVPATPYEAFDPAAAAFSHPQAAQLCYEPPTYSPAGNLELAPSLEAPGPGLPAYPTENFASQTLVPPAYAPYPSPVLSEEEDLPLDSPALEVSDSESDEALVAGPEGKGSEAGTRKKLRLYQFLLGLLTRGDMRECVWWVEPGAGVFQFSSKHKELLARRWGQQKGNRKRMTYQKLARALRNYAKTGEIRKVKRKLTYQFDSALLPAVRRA
ELF4, sequence (Q99607 whole entry): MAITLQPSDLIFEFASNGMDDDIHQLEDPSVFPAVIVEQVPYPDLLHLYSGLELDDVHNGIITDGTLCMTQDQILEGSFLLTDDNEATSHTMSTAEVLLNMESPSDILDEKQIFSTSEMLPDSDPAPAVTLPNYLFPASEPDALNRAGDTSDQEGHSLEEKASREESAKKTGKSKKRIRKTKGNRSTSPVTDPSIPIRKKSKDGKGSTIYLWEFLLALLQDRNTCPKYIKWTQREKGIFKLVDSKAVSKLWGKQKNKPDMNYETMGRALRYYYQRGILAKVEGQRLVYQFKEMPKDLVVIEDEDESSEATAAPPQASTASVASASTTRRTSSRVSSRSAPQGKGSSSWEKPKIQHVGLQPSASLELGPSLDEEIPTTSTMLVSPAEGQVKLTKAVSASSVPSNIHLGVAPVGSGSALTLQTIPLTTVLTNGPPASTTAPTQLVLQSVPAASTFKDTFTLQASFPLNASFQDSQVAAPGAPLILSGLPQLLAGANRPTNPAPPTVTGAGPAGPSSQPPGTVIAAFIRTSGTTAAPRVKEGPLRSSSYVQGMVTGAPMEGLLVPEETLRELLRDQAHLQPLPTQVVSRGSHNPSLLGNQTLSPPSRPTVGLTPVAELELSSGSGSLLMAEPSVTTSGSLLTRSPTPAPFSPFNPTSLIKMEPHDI
CRX, sequence (O43186 whole entry): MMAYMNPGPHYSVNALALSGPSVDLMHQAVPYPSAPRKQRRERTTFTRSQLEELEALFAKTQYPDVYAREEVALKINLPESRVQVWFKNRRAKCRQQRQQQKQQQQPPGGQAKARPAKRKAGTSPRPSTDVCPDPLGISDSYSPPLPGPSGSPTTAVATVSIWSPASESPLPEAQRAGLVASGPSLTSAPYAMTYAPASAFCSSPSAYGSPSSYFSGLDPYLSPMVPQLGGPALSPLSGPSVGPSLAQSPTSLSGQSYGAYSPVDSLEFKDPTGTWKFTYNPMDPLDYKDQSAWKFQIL
HSF1, sequence (Q00613 whole entry): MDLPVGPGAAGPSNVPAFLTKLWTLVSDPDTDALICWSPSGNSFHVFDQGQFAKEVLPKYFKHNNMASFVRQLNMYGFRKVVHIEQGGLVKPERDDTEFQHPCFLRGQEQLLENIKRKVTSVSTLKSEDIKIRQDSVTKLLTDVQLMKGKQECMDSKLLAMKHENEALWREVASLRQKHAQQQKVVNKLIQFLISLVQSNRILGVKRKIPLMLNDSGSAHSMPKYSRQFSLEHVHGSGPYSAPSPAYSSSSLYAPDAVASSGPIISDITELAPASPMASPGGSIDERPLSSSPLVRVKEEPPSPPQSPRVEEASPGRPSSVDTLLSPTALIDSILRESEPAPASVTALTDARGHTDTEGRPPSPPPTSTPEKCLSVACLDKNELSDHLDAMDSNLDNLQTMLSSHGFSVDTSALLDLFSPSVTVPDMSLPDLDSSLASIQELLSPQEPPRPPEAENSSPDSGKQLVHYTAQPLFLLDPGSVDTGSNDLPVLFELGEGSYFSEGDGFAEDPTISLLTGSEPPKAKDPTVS
ETV5, sequence (P41161 whole entry): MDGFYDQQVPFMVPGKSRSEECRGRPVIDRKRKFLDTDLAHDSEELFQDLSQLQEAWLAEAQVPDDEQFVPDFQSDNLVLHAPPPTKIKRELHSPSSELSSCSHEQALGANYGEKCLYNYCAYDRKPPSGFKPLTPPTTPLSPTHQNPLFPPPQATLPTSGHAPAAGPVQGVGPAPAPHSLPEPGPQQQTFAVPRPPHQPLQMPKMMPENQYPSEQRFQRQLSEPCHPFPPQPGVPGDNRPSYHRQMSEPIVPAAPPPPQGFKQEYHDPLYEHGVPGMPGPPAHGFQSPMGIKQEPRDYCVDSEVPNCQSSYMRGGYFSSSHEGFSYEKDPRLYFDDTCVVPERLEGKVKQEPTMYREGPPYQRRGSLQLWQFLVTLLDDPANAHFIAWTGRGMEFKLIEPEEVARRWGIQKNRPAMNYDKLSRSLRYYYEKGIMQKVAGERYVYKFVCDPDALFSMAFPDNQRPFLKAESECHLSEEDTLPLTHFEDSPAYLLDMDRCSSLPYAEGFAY

With TGTTTG, the binding signal in the assay with FLI1 is 1.52 fold enrichment (6-mer frequency, TF over GST control); in the assay with ELK1 it was 1.31 fold enrichment (6-mer frequency, TF over GST control); with GABPA, 1.32 fold enrichment (6-mer frequency, TF over GST control); with ERG, 1.27 fold enrichment (6-mer frequency, TF over GST control); with ELF1, 1.22 fold enrichment (6-mer frequency, TF over GST control); in the assay with EHF, 1.31 fold enrichment (6-mer frequency, TF over GST control). Moreover, the binding signal in the assay with SPI1 was 1.29 fold enrichment (6-mer frequency, TF over GST control); with SPIB, 1.42 fold enrichment (6-mer frequency, TF over GST control); with ELK3, 1.29 fold enrichment (6-mer frequency, TF over GST control); with FEV it was 1.21 fold enrichment (6-mer frequency, TF over GST control); with ETV5 it was 1.23 fold enrichment (6-mer frequency, TF over GST control); in the assay with HSF1 it was 1.06 fold enrichment (6-mer frequency, TF over GST control). The binding signal with SPIC was 1.29 fold enrichment (6-mer frequency, TF over GST control); with ELF4 it was 1.36 fold enrichment (6-mer frequency, TF over GST control); in the assay with ELK4, 1.38 fold enrichment (6-mer frequency, TF over GST control); with ETV2, 1.14 fold enrichment (6-mer frequency, TF over GST control); with ELF3, 1.46 fold enrichment (6-mer frequency, TF over GST control); in the assay with CRX, 1.08 fold enrichment (6-mer frequency, TF over GST control). For the same sequence, the binding signal in the assay with ETV1 was 1.38 fold enrichment (6-mer frequency, TF over GST control).
